An excerpt weighted towards active compounds, which were near 7.1% of everything screened.
MCF10A rerep – induces DNA re-replication in MCF 10a normal breast cells; MCF 10A DNA re-replication, Hoechst nuclear intensity, 48 h; Potency, µM (top dose mostly 46.1 µM), without a hit: top-dose activity, positive = re-replication, actives largely listed as activators; actives 2.9% (n = 350,000); note: potency is the fitted concentration of half-maximal effect; % of control where 0% means no effect; nearly all actives have a fitted effect of over 50% in size
IL1B secr inh – inflammasome signaling inhibition, IL-1 beta readout. THP-1 LPS/ATP IL-1B secretion, AlphaLISA, 16 h; hits give low values. activity change, % at 57.5 µM. actives 4.7% (n = 360,000). AID 743279; in the data active = activity change below about -50%; inconclusive = mostly about -30% to -49%; note: % is set by controls: 0 for no effect and ±100 for the full control effect
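Secreted IL-1B measured by AlphaLISA bead assay after 16 h compound exposure of THP-1 cells; compounds (final up to 57.5 uM) added 1 h before LPS (250 ng/mL) and ATP (1.25 mM) stimulation; lower signal means less secretion.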
ATXN2 expr inh – ATXN2 expression inhibition; Potency, µM (top dose mostly 57 µM), for inactives: at the highest dose activity change, negative = inhibition, actives largely listed as inhibitors; HEK-293 ATXN2-luciferase reporter, luminescence, 24 h; actives 0.72% (n = 360,000); note: potency is the fitted concentration of half-maximal effect; % is set by controls: 0 for no effect and ±100 for the full control effect; nearly all actives have a fitted effect of over 55% in size
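ATXN2-luciferase reporter cells (luciferase flanked by upstream and downstream ATXN2 gene portions) were treated 24 h at 37 °C with compounds at up to 57 uM. SteadyGlo luminescence gave expression; GF-AFC fluorescence gave viability.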
SW480 rerep – DNA re-replication induction in SW480 cells; SW480 DNA re-replication, Hoechst DNA content imaging, 48 h; Potency, µM (highest dose often 46.1 µM), for the others: at the highest dose re-replication activation, hits mostly activators; actives 1.8% (n = 340,000); note: potency is the fitted concentration of half-maximal effect; % of control where 0% means no effect; nearly all actives have a fitted effect of over 55% in size
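250 cells/well; 23 nL cpd via pin tool; 48 hr, 37 C, 5% CO2; Hoechst 40 min; imager read of total nuclear intensity, ex 405/em 500-530 nm.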
PINK1 modulator – PINK1 expression modulation; PINK1 immunofluorescence, high-content cytometry, 24 h; Potency, µM (titrated, usually from 76.6 µM), for inactives: top-dose activation (PINK1 increase), usual class: activators; actives 0.2% (n = 410,000); AID 624263; active = well fitted activation curve with a large enough effect; inconclusive = small, poorly fitted or top-dose-only effect; cell line not stated here; note: potency is the fitted concentration of half-maximal effect; % of control where 0% means no effect; nearly all actives have a fitted effect of over 65% in size
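Stable cell line treated 24 h with compounds at 5 concentrations (CCCP controls), then fixed and immunostained for PINK1 plus nuclear and cell stains; PINK1 immunofluorescence quantified by laser-scanning microplate cytometry.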
ATXN viability – reduces viability in counter-screen for ATXN expression inhibitors. S2 cells (HEK-293 line with an ATXN2-luciferase reporter) viability, CellTiter-Fluor protease fluorescence, 24 h. Potency, µM (doses to about 56.7 µM), usual class: cytotoxic. actives 0.49% (n = 400,000); note: potency is the fitted concentration of half-maximal effect; nearly all actives have a fitted effect of over 40% in size
* hit, by the source's call; i = inactive; ? = inconclusive; / = no result shown; ! = not confirmed by another sample; [ ] = remark or other dose. Unless noted, calls come from the whole dose curve; as a rule, active = well fitted curve in the direction sought with a large enough effect; inconclusive = small, poorly fitted or top-dose-only effect, or another doubt; inactive = no such curve, though single readings can be large; an effect the other way counts as inactive or inconclusive.

SMILES	MCF10A rerep	IL1B secr inh	ATXN2 expr inh	SW480 rerep	PINK1 modulator	ATXN viability
O=C(NC1=NCCS1)c1cc(-c2cccs2)nc2ccccc12	20%	-64*	-16%	7%	14%	i
NC(=S)N/N=C/c1ncc(C(F)(F)F)cc1Cl	?	-103*	7.9µM*	?	2%	14µM*
CCn1cc(C(=O)N[C@@H](CC(C)C)C(=O)NCCCn2ccnc2)c(=O)c2cc3c(cc21)OCO3	1%	2	-14%	13µM*	-1%	i
Cc1ccc(Cl)cc1NC(=S)N(CCN(C)C)C(C)c1ccccn1 (configuration not stated)	-7%	-73*	3%	-2%	0%	?
COc1ccc2c(c1OC)C(=O)NC(C)=C(C(=O)OC(C)(C)C)C2O (configuration not stated)	-11%	-63*	-15%	-1%	/	i
COc1ccc(NCc2nnc(SCc3ccc(Cl)cc3)n2-c2ccccc2)cc1	?	-53*	?	?	?	?
COc1ccccc1CNC(=O)C(=O)NCC(c1cccs1)S(=O)(=O)c1ccc(F)cc1 (configuration not stated)	/	/	2%	/	-1%	i
O=[N+]([O-])c1ccc(C[n+]2cccc3ccccc32)cc1	-13%	28	?	-7%	-1%	i
O=C1[C@H](Cc2ccccc2)NCCCC[C@H](c2ccc(Cl)cc2)N1Cc1ccccc1	?	-14	?	-4%	13%	i
COC(=O)c1cccc(-c2ccc(/C=N/N3C(=O)C4C5C=CC(C6CC56)C4C3=O)o2)c1 (configuration not stated)	-7%	0	-3%	-10%	1%	i
O=C(NC1CCCC1)C(c1ccc(F)cc1)N(Cc1ccc(F)cc1)C(=O)CCl (configuration not stated)	14%	-104*	2%	?	-4%	i
Cc1cc(-c2ccc(C(C)C)c(S(=O)(=O)N3CCN(c4ccccc4)CC3)c2)on1	?	31	-28%	6.5µM*	12%	i
COCCCNc1oc(/C=C/c2ccccc2)nc1C#N	16µM*	-24	54%	7.9µM*	6%	i
Cc1ccc(N=C2NC(=O)/C(=C/c3cccn3C)S2)cc1	?	41	/	10µM*	?	i
CCOC(=O)/C(N=Nc1c(C)n(C)n(-c2ccccc2)c1=O)=C(/O)c1ccccc1	-5%	-10	-3%[11.3 µM]	2%	0%	i
CC1=C(c2ccc(C)c(C)c2)S(=O)(=O)N=C1N1CCC(C(=O)NCCc2ccc(Cl)cc2)CC1	/	/	/	/	3%	/
COc1ccccc1NC(=O)CN(c1ccccc1)S(=O)(=O)c1ccccc1	24%	0	-8%	8%	4%	i
CCOC(=O)N1CCc2c(sc(NCc3ccc(OC)c(OC)c3OC)c2C(=O)Nc2ccc(OC)cc2OC)C1	/	/	-9%	/	1%	i
CCOC(=O)/C(=C\C=C1/Sc2ccccc2N1CC)C(C)=O	8%	?	-7%	0%	8%	/
O=S(=O)(NC(=NCCc1ccc(Cl)cc1)c1ccccc1Cl)c1cccs1	-44%	-68*	-1%	?	-1%	i
CC(C)Cn1c(SCC(=O)N2CCCc3ccccc32)nc2ccccc2c1=O	21µM*	-66*	-25%	?	0%	i
NS(=O)(=O)c1cccc(NC(=S)NC(=O)C23CC4CC(CC(C4)C2)C3)c1	?	-86*	45%	3%	0%	i
CCCCOC(=O)c1ccc(NC(=O)CSC2=Nc3ccccc3C3CC=NN23)cc1 (configuration not stated)	7%	45	-28%	19%	-1%	i
Cc1ccc(CNC(=O)CCS(=O)(=O)c2ccc3c(c2)CC(C)N3C(=O)C2CC2)cc1 (configuration not stated)	10µM*	20	-30%	?	4%	?
CC(=O)OCC1OC(n2cc(F)c(=O)[nH]c2=O)C(OC(C)=O)C1OC(C)=O (configuration not stated)	?	93	/	?	0%	i
SMILES	MCF10A rerep	IL1B secr inh	ATXN2 expr inh	SW480 rerep	PINK1 modulator	ATXN viability
CCC(=O)c1ccc(Oc2ccc(C(=O)c3ccc(C)cc3)cc2[N+](=O)[O-])cc1	?	-80*	-22%	27%	-1%	?
COc1ccc(CNC(=O)c2oc3c(c2C)-c2nn(Cc4ccc(Cl)cc4)cc2CC3)cc1	/	/	/	/	1%	/
CCc1nc2ccc(C(=O)Nc3cc(-c4ccccc4)ccc3OC)cn2c1N(C)Cc1nccs1	/	-80*	0%	/	-1%	?
CCOC(=O)N1CCc2c(sc3c2c(=O)n(Cc2ccccc2)c(=O)n3Cc2c(F)cccc2Cl)C1	/	/	/	/	3%	/
O=C(c1ccccc1)c1ccc(OCCCN2CCCCC2)cc1	?	-59*	0%	-1%	-1%	i
CCOC(=O)c1oc2ccc(CNC3CCCCC3)c(Cl)c2c1C	16µM*	-82*	-34%	?	20%[38.3 µM]	i
O=C1OC(/C(=C\Nc2ccccc2)[N+](=O)[O-])c2ccccc21 (configuration not stated)	-1%	-104*	0%	-1%	-1%	i
O=C1S/C(=C\C=C\c2ccco2)C(=O)N1c1ccc(O)cc1	?	-97*	46%	0%	3%	i
CCC1CN(CCNC(=O)c2cc(C)nn2CC)Cc2cc(OC)ccc2O1 (configuration not stated)	/	/	/	/	1%	i
CN1C(=O)/C(=C\c2ccccc2F)Sc2ccc(C(=O)NC3CCN(Cc4ccccc4)CC3)cc21	?	-14	?	21µM*	-1%	i
CCOc1ccc(NC(=O)CSc2nnc3c(n2)[nH]c2ccc(S(=O)(=O)N(C)C)cc23)cc1	/	/	/	/	0%	/
COCC1CCN(Cc2cn(Cc3ccccc3)nc2-c2cc3ccccc3o2)CC1	4%	-61*	-26%	?	2%	i
O=C(C[n+]1ccc(/C=C/c2ccccc2)cc1)c1ccc2c(c1)OCCO2	15%	-94*	-12%	?	5%	i
CCOC(=O)[C@]12CCCC=C1N(Cc1ccco1)C(=O)[C@H](CC(=O)NCc1cccc3ccccc13)C2	/	-2	?	/	1%	?
CCn1cc2nc(SCC(=O)Nc3cc(OC)cc(OC)c3)n(Cc3ccc(Cl)cc3)c(=O)c2n1	/	/	-4%	/	2%	i
Cn1c(=O)n(C)c2cc(N3CCCC3)c(NC(=O)Nc3ccccc3)cc21	/	/	4%	/	1%	i
N[C@@H](C(=O)N[C@@H]1C(=O)N2C(C(=O)O)=C(CSc3cn[nH]n3)CS[C@H]12)c1ccc(O)cc1	/	/	/	/	/	i
Cc1ccc2nc3c(c(N)c2c1)CCN3C	23µM*	?	-23%	28%	1%	i
CCOC(=O)c1ccc(N2C(=O)c3n[nH]c(-c4cccs4)c3C2c2cccc(O)c2)cc1 (configuration not stated)	/	/	?	/	-1%	28µM*
Cc1ccc(Cl)cc1N1CCN(C(=O)C2CCN(S(=O)(=O)c3c(C)noc3/C=C/c3ccccc3F)CC2)CC1	/	/	/	/	3%	/
COC(=O)c1sccc1N/N=C/c1ccc(OC)c(OC)c1OC	23µM*	-14	27%	11%	1%	i

Compound activity: PubChem BioAssay, National Center for Advancing Translational Sciences (NCATS)
